Assay outcomes deposited in PubChem by National Center for Advancing Translational Sciences (NCATS).
An excerpt weighted towards active compounds, which were near 2.4% of everything screened.
POLB inh: qHTS Assay for Inhibitors of DNA Polymerase Beta; Pol beta primer extension/strand displacement, fluorescence kinetic; AID 485314, 2010; 340,000 tested, 1.3% active; Potency, µM (top dose mostly 114 µM), without a hit: at the top dose activity change, negative = inhibition, usual class: inhibitors; note: % is set by controls: 0 for no effect and ±100 for the full control effect
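10 nM enzyme + cpd, 15 min RT; start with substrate 50 nM final; read 0 min and after 10 min RT. Corrected, normalized data; 4-parameter Hill curve fit.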
Pol iota inh: qHTS for Inhibitors of Polymerase Iota. Pol iota fluorescent replication assay, 10 min. DNA polymerase iota (Homo sapiens), Q9UNA4. 390,000 tested, 1% active. Potency, µM (doses to about 115 µM), without a hit: at the top dose activity, negative = inhibition, most hits filed as inhibitors. AID 588590, 2011
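Pol iota at 10 nM preincubated 15 min with compounds at room temperature; reaction started with fluorescent substrate, 50 nM final. Fluorescence read kinetically at 0 and 10 min; buffer-only wells as negative control.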
Pol kappa inh-1: qHTS for Inhibitors of Polymerase Kappa | 400,000 tested, 0.53% active | Potency, µM (doses to about 107 µM), for inactives: at the highest dose activity, negative = inhibition, most hits filed as inhibitors | DNA polymerase kappa (Homo sapiens), Q9UBT6 | AID 588579, 2011 | purified Pol kappa, fluorescent DNA synthesis assay, 10 min; note: % is set by controls: 0 for no effect and ±100 for the full control effect
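10 nM Pol kappa was preincubated with compounds for 15 min at room temperature. Reaction started with 50 nM (final) substrate. Fluorescence read kinetically at 0 and 10 min.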
FEN1 inh-1: qHTS Assay for the Inhibitors of Human Flap endonuclease 1 (FEN1); AID 588795, 2011; Potency, µM (top dose mostly 114 µM), for inactives: at the highest dose activity change, negative = inhibition, hits mostly inhibitors; 390,000 tested, 0.35% active; Recombinant FEN1 flap cleavage, fluorescence, 15 min; note: % is set by controls: 0 for no effect and ±100 for the full control effect; nearly all actives have a fitted effect of over 65% in size
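Read-out was taken twice, immediately and after 15 min, following addition of 50 nM substrate to 10 nM FEN1 that had sat with test compound for 15 min at room temperature. Curves came from a four-parameter Hill model.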
Pol eta inh-1: qHTS for Inhibitors of Polymerase Eta; DNA polymerase eta (Homo sapiens), Q9Y253; recombinant Pol eta, fluorescent DNA replication assay; Potency, µM (doses to about 114 µM), without a hit: top-dose activity change, negative = inhibition, hits mostly inhibitors; 390,000 tested, 1.2% active; AID 588591, 2011; note: % is set by controls: 0 for no effect and ±100 for the full control effect
Target sequence (Q9Y253 whole entry, looked up): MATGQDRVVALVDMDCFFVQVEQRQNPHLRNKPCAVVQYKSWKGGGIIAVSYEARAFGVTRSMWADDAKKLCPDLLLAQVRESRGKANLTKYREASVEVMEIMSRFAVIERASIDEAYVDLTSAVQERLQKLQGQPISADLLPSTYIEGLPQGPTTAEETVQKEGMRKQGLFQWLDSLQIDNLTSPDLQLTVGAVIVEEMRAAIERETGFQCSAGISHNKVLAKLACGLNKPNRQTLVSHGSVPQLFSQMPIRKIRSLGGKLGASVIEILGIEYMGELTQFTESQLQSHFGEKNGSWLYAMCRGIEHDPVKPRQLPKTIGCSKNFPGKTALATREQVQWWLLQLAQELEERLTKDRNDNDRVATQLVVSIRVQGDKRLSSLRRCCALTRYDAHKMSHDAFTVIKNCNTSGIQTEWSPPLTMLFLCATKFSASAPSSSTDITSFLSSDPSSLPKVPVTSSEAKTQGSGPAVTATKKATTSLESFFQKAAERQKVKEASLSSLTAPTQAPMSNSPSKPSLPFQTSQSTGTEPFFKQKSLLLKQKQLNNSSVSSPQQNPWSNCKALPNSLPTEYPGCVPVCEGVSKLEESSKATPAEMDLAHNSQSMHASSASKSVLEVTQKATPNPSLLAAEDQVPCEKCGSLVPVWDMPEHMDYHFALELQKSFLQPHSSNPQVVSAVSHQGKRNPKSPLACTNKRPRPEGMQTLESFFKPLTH
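Pol eta (10 nM) was preincubated with compounds for 15 min at room temperature, after which fluorescent replication substrate (50 nM final) was added to start the reaction. Fluorescence was read kinetically at 0 and 10 min.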
WRN helicase inh-1: qHTS for Inhibitors of WRN Helicase; WRN helicase unwinding, fluorescent forked duplex, kinetic; Potency, µM (top dose mostly 114 µM), inactives show at the top dose activity change, negative = inhibition, most hits filed as inhibitors; 360,000 tested, 0.46% active; AID 651768, 2012; note: % is set by controls: 0 for no effect and ±100 for the full control effect; nearly all actives have a fitted effect of over 55% in size
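Screening of the MLSMR collection measured strand separation of a quenched forked DNA duplex (100 nM) by 20 nM WRN with 2 mM ATP, all final. Compounds were preincubated with enzyme 15 min at room temperature.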
POLI cherry-pick: qHTS for Inhibitors of Polymerase Iota: Confirmatory Assay for Cherry-picked Compounds | AID 720496, 2013 | Pol iota primer extension, TAMRA/BHQ fluorescence | shares compounds with Pol kappa inh-1 | 1,500 tested, 77% active | Potency, µM, usual class: inhibitors
Pol kappa inh-2: qHTS for Inhibitors of Polymerase Kappa: Confirmatory Assay for Cherry-picked Compounds; shares compounds with Pol eta inh-1; purified Pol-kappa, fluorescent strand-displacement substrate; Potency, µM, most hits filed as inhibitors; 920 tested, 76% active; AID 720501, 2013
Pol eta inh-2: qHTS for Inhibitors of Polymerase Eta: Confirmatory Assay for Cherry-picked Compounds; shares compounds with Pol eta inh-1; Pol eta primer extension, TAMRA/BHQ fluorescence, 10 min; Potency, µM, most hits filed as inhibitors; 2,600 tested, 64% active; AID 720502, 2013
FEN1 inh-2: qHTS Assay for the Inhibitors of FEN1: Confirmatory Assay for Cherry-picked Compounds | shares compounds with FEN1 inh-1 | FEN1 flap cleavage, TAMRA/BHQ2 fluorogenic DNA substrate | Potency, µM, hits mostly inhibitors | 880 tested, 79% active | AID 720498, 2013; note: nearly all actives have a fitted effect of over 60% in size
WRN helicase inh-2: qHTS for Inhibitors of WRN Helicase: Confirmatory Assay for Cherry-picked Compounds. shares compounds with WRN helicase inh-1. WRN helicase DNA unwinding, fluorescence kinetic. Potency, µM (doses to about 57.1 µM), without a hit: at the highest dose activity, negative = inhibition, most hits filed as inhibitors. 610 tested, 63% active. AID 720497, 2013; note: nearly all actives have a fitted effect of over 65% in size
TO DNA binding: qHTS for Inhibitors of WRN Helicase: Thiazole Orange DNA Binding Counterscreen; AID 720499, 2013; shares compounds with WRN helicase inh-1; 610 tested, 10% active; thiazole orange DNA binding displacement, fluorescence; Potency, µM (highest dose often 57.1 µM), without a hit: at the top dose activity change, negative = inhibition, usual class: inhibitors;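 note: drop in dye fluorescence marks compound binding to DNA; % is set by controls: 0 for no effect and ±100 for the full control effect; nearly all actives have a fitted effect of over 60% in size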
BLM counter: qHTS for Inhibitors of WRN Helicase: BLM Helicase Counterscreen for WRN Inhibitors; Recombinant BLM helicase DNA unwinding, red fluorescence; 610 tested, 60% active; AID 720503, 2013; shares compounds with WRN helicase inh-1; Potency, µM (top dose mostly 57.1 µM), inactives show at the top dose activity change, negative = inhibition, actives largely listed as inhibitors; note: nearly all actives have a fitted effect of over 60% in size
* = called active by the depositor; i = inactive; ? = inconclusive; . = no result given; [ ] = dose if it differs, or a comment. Calls come from the whole dose curve; as a rule, active = well fitted curve in the direction sought with a large enough effect; inconclusive = small, poorly fitted or top-dose-only effect, or another doubt; inactive = no such curve, though single readings can be large; an effect the other way counts as inactive or inconclusive. Potency is the fitted concentration of half-maximal effect.

SMILES	POLB inh	Pol iota inh	Pol kappa inh-1	FEN1 inh-1	Pol eta inh-1	WRN helicase inh-1	POLI cherry-pick	Pol eta inh-2	WRN helicase inh-2	TO DNA binding	BLM counter	others
COc1cc(S(=O)(=O)N2CCOCC2)c(OC)c(S(=O)(=O)N2CCOCC2)c1	.	3%	-9%	-2%	-7%	-11%[57.1 µM]	.	.	.	.	.
CCCn1nc(NC(=O)C2CCCO2)c2cc3cccc(C)c3nc21 (centres undefined)	6%	-14%	-6%	-15%	-15%	-8%	.	.	.	.	.
N=C1/C(=C\c2ccc(Br)o2)C(=O)N=C2SC(CC(=O)N3CCOCC3)=NN12	28µM*	16µM*	?	?	18µM*	35µM*	?	24*	?	-10%	?
COc1ccc(Cl)cc1NS(=O)(=O)c1cccc(C(=O)NC2CCN(Cc3ccccc3)CC2)c1	.	-2%	-9%	-14%	-6%	2%	.	.	.	.	.
COc1ccccc1NC(=O)Cn1cncc1-c1ccc([N+](=O)[O-])cc1	1%	?	-2%	2%	-11%	-4%	.	.	.	.	.
O=C(O)CN1C(=O)/C(=C/c2ccc(N3CCCCC3)o2)SC1=S	18µM*	i	50µM*	45µM*	50µM*	4.7µM*	42*	34*	24µM*	43%	24µM*	Pol kappa inh-2=24*;FEN1 inh-2=48*
O=C(O)C1NCc2[nH]cnc2C1c1ccccc1 (centres undefined)	.	.	.	.	.	.	60*	?	-27%	-3%	?
COc1cc(/C=C(\C#N)c2nc3ccc(C)cc3[nH]2)ccc1OCc1ccc(C)cc1	?	?	?	?	?	.	.	.	.	.	.	Pol kappa inh-2=?
